# Assay outcomes from PubChem BioAssay.
# A3A deaminase = human APOBEC3A DNA deaminase inhibition; recombinant A3A, FAM/TAMRA ssDNA deamination fluorescence; inhibition, % at 20 µM; 330,000 compounds, 0.41% hits; AID 493011;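 active means at least 40% inhibition at 20 µM here, with at most 30% in a related deaminase screen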;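 further: plate controls were A3A with DMSO for no effect and wells lacking A3A enzyme for full effect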
# Target sequence (P31941 whole entry, looked up): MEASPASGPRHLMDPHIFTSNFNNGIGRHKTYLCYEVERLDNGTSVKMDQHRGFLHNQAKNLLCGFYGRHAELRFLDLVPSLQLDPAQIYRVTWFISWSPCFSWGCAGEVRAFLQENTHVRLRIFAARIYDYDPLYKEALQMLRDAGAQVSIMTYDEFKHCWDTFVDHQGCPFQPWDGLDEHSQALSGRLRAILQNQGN
# A3G deaminase = blocks human APOBEC3G single-stranded DNA deamination | Q9HC16 | inhibition, % at 20 µM | recombinant A3G, ssDNA deamination FAM/TAMRA fluorescence | AID 493012 | 330,000 compounds, 0.28% hits;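 active means inhibition of at least 40% at 20 µM, with no more than 30% in the related APOBEC3A deaminase screen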;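 further: plate controls were DMSO wells with A3G for no effect and wells lacking A3G enzyme for full effect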
# Target sequence (Q9HC16 whole entry, looked up): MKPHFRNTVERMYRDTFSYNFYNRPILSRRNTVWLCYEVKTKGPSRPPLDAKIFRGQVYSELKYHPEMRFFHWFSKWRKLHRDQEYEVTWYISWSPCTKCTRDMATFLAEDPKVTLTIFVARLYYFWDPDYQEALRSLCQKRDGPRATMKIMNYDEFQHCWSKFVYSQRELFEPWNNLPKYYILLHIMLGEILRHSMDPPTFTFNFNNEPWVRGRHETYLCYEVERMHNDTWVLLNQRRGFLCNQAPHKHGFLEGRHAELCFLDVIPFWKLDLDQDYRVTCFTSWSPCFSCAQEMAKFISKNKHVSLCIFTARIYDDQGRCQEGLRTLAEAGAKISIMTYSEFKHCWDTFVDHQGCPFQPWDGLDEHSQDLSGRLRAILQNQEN
# FAS TE block = blocks the thioesterase domain of human fatty acid synthase | recombinant FAS-TE, OMFH fluorogenic substrate, fluorescence endpoint | inhibition, % at 15 µM | 360,000 compounds, 0.67% hits | AID 602261;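 active means compounds whose normalised, plate-corrected inhibition of enzyme fluorescence in the single-dose primary screen is 50% or more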;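 further: 0% = DMSO with enzyme and 100% = substrate without enzyme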
# NPR2 activator = GC-B (human) receptor activation; P20594; activation, % at 10 µM; AID 1920062; 370,000 compounds, 0.11% hits; HEK293-GC-B cells, CNP EC30, cGMP TR-FRET; 0% at EC30 CNP, 100% saturating CNP;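 active means activation at 10 µM reaching about 35% in either raw or pattern-adjusted values, limit read from the data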
# NPR1 activator = GC-A (human) enzyme activation. activation, % at 10 µM. AID 1671463. 370,000 compounds, 0.14% hits. HEK293 GC-A cells, cGMP TR-FRET, EC30 ANP; 0% at EC30 ANP, 100% saturating ANP; in the data active means activation above about 40%
# A3G conf = APOBEC3G (human) deaminase inhibition, confirmed. shares compounds with A3G deaminase. recombinant A3G ssDNA deaminase, UDG/FAM-TAMRA fluorescence. inhibition, % at 20 µM. 890 compounds, 72% hits;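 active means inhibition reaching a set limit in any replicate at 20 µM, the limit being 80% of the first screen's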
# UDG ctr A3G = inhibits E. coli UDG, flagging false APOBEC3G inhibitors; shares compounds with A3G deaminase; AID 504715; 710 tested, under 10 active; UDG counterscreen, FAM/TAMRA oligo fluorescence; inhibition, % at 20 µM;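 active means compounds giving 40% or more inhibition at 20 µM in any one of the three replicates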;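 further: plate controls were DMSO wells with UDG and oligo for no effect and DMSO wells lacking both for full effect; inhibitors lower the FAM signal released by uracil excision and alkaline cleavage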
# The depositor's hits bear a star; . = no result shown; ! = not confirmed by another sample. Rows were chosen to be rich in hits. Some 1.4% of all compounds tested hit in one or more screens of this group.
SMILES,A3A deaminase,A3G deaminase,FAS TE block,NPR2 activator,NPR1 activator,A3G conf,UDG ctr A3G
CCN(CC)S(=O)(=O)c1cc(NC(=O)Cn2ncc(Cl)c(Cl)c2=O)ccc1C,14,55*,5,2,-2,16,.
C=CCN1[C@@H](CC(C)C)COc2cc(F)ccc2S1(=O)=O,.,.,.,4,1,.,.
C[C@@H]1ON(C)[C@H]2C[C@H]3c4[nH]c5c(-c6ccc(C(F)(F)F)cc6)cccc5c4CCN3C(=O)[C@@H]12,.,.,.,-1,-3,.,.
N#Cc1ccc(NC(=O)Cn2c3[n+](c4ccc(C(F)(F)F)cc42)CCCCC3)cc1,53,49,-1,4,3,.,.
CC(/C=N/n1c(-c2ccncc2)n[nH]c1=S)=C\c1ccco1,-1,66*,1,-16,-11,90*,5
Cc1nc2ccc(NC(=O)c3ccc(F)cc3F)cc2c(=O)[nH]1,.,.,.,-5,2,.,.
Cn1c(-c2csc(-c3ccccc3)n2)n[nH]c1=S,0,45*,-2,-1,-5,64*,-4
Cn1c(CSc2nc3ccccc3s2)n[nH]c1=S,6,48*,2,-10,0,58*,-3
COc1ccc(OC)c2c1C(=O)c1ccccc1C2=O,-4,56*,.,-4,-2,-11,-2
Cc1ccc(Nc2c(-c3ccco3)nc3ccccn23)cc1,0,1,-2,10,34,.,.
CN1CCc2cccc3c2[C@H]1Cc1ccc(O)c(O)c1-3,-11,51*!,-2,-5,-9,103*,0
CCOc1ccc(N(CC(=O)Nc2c(C)n(C)n(-c3ccccc3)c2=O)S(=O)(=O)c2cccs2)cc1,.,.,.,-2,5,.,.
CSc1nc(=NC(C)=O)ss1,-2,51*,-4,9,9,43*,0
CCCCCCCCN1C(=O)[C@@H](CC(=O)NCC2CCCCC2)C[C@@]2(C(=O)OC)C1=C[C@H](COCc1ccccc1)O[C@@H]2C,.,.,.,5,-1,.,.
Cc1ccc(-n2c(N)c(C(=O)N3CCN(C)CC3)sc2=S)cc1,-1,46*,-6,5,7,74*,-3
C[C@H]1NC(=O)[C@]2(C)[C@@H](c3ccccc3)[C@H]3COc4ccccc4[C@H]3N2C1=O,.,.,-7,3,-2,.,.
CCN(CC)CCNC(=O)CCCCn1c(=S)[nH]c2c([nH]c3ccc(OC)cc32)c1=O,-3,69*,.,-3,4,84*,8
S=c1nc(-c2cc(Cl)cc(Cl)c2)[nH][nH]1,-3,-13,-11,-3,2,.,.
Cc1ccccc1S(=O)(=O)N1CCCc2nc(C)c(C)cc21,.,.,.,3,1,.,.
O=C(Cc1ncon1)Nc1ccc(F)c(F)c1F,0,66*,-10,0,2,4,.
COc1ccc(CN[C@@H]2CC[C@@]34CCCN3C(=O)CCC[C@H]4C2)cc1OC,.,.,.,-1,0,.,.
CC(C)(C)c1ccc(S(=O)(=O)N2CCCC(C(=O)NCc3cccs3)C2)cc1 (stereo not drawn),.,.,.,2,1,.,.
CCN(CC)C(=O)CC[C@H]1CC[C@]2(CCCN(Cc3ccncc3)C2)O1,.,.,.,-1,4,.,.
S=C(NCCCN1CCOCC1)NCCCN1CCOCC1,0,15,-10,6,-3,.,.
O=C(/C=C/c1ccccc1)NCCSCc1ccc(Cl)cc1,1,-4,-2,7,1,.,.
SMILES,A3A deaminase,A3G deaminase,FAS TE block,NPR2 activator,NPR1 activator,A3G conf,UDG ctr A3G
COc1ccc(-c2cccc3[nH]c4c(c23)CCN2C(=O)[C@H]3[C@H](C)ON(C)[C@H]3C[C@@H]42)cc1,.,.,.,6,2,.,.
COc1ccc(C(=O)C2(C(=O)NCc3ccccc3)CC(c3ccccn3)=NO2)cc1 (stereo not drawn),.,.,.,5,0,.,.
COCCCNC(=O)[C@@H](Cc1ccccc1)NC(=O)[C@H]1O[C@@H](n2ccc(=O)[nH]c2=O)[C@H](O)[C@@H]1O,.,.,.,-3,3,.,.
N#CCS(=O)(=O)c1cccc[n+]1[O-],.,.,.,6,5,.,.
O=C(c1ccccc1)N1CCC(=O)N1c1ccccc1,-2,40*,-9,4,3,4,6
COc1cc(/C=N/n2c(COc3ccccc3)n[nH]c2=S)cc(Br)c1O,1,46*,-3,-2,-5,70*,-2
Oc1ccc(-c2nc(=S)[nH][nH]2)cc1,-3,64*,-7,4,-2,90*,-1
CCCCN(C)C(=O)CSc1nnc(-c2cccnc2)n1C1CCCCC1,.,.,.,-8,2,.,.
Cc1ccc(C(=O)CSc2ccc(-c3ccccc3)nn2)cc1,-3,74*,22,-1,-3,16,-1
Cc1ccsc1/C=N/n1c(-c2ccncc2)n[nH]c1=S,-11,52*,-8,0,-3,75*,-3
COc1ccc(-n2c(CN3CCN(c4ccccc4)CC3)nc3ccc([N+](=O)[O-])cc3c2=O)c(OC)c1,-6,-8,25,-1,-5,.,.
O=C(CC1CCCC1)Nc1cc(S(=O)(=O)N2CCOCC2)ccc1O,4,57*,-6,-1,2,33*,-2
CCOC(=O)CCCNC(=O)OC1CC2CC1[C@H]1CCCCN1[C@H]2C (stereo partly drawn),.,.,.,2,-2,.,.
CCOC(=O)[C@]12CCCC=C1N(Cc1ccc(OC)cc1)C(=O)[C@@H]2CC(=O)NCC12CC3CC(CC(C3)C1)C2,.,.,.,6,2,.,.
Clc1ccccc1-c1nn2c(-c3ccncc3)nnc2s1,1,49*,1,.,.,25*,-1
COc1ccc(S(=O)(=O)n2nc(OC(=O)c3cccs3)cc2N)cc1,6,54*,10,6,4,5,.
COc1ccc(-c2n[nH]c(=S)n2-c2cc(OC)ccc2OC)cc1,-2,10,-6,-3,-10,.,.
Cc1nn(CC(=O)N2CCc3ccccc3C2)c(C)c1[N+](=O)[O-],-1,-8,21,4,-4,.,.
COc1ccc(COC(=O)C2CCN(S(=O)(=O)c3ccc(F)cc3)CC2)cc1,0,-4,27,2,-2,.,.
CC1(C)OC(=O)C2=C(CC(CCc3ccccc3)OC2c2cccc(C(F)(F)F)c2)O1 (stereo not drawn),.,.,.,0,-1,.,.
NNC(=O)Nc1cccc(C(F)(F)F)c1,3,57*,-2,1,3,-2,.
CCc1cc(/C(Cc2ccccn2)=N\Nc2ccccc2)c(O)cc1O,-6,42*,22,0,7,16,-2
CCOC1=C2CN(S(=O)(=O)c3ccc(C)cc3)[C@H](c3ccccc3)C[C@@H]2N(S(=O)(=O)c2ccc(C)cc2)[C@H](c2cccc(C)c2)C1,.,.,15,0,-1,.,.
